Assay results reported in PubChem BioAssay AID1159580 (chemical genetic matrix, 2015).
Values joined by “and” are separate entries in the source; they are usually repeats but may differ in a detail not shown here. Identical values can stand only once. In all, about 5,500 compounds went through this assay and about 2,000 (36%) were called active. About 18% were inconclusive and are not listed. No stated cut-off is given here; in the data, active means normalized growth mostly below about 0.91 (no sharp cut-off); inconclusive means no clear call, values can overlap the other calls; inactive means mostly above about 0.92. The list shows a part of the results.

Assay: chemical genetic growth profiling, strain panel (AID 1159580);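 further: tested at 20 µM; growth read once vehicle control cultures reached saturation at 30 °C; 1 = growth at the plate median or of vehicle wells; lower values mean less growth of the strain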
Details: S. cerevisiae deletion strains, growth OD

Measured: normalized growth

CN1C[C@H](C(=O)N[C@]2(C)O[C@@]3(O)[C@@H]4CCCN4C(=O)[C@H](Cc4ccccc4)N3C2=O)C[C@@H]2c3cccc4[nH]cc(c34)C[C@H]21
active: locus YGR252W, strain gcn5, active compounds read low 0.741
inactive: locus YAL013W, strain DEP1, active compounds read low 0.96 | locus YAL021C, strain ccr4, active compounds read low 0.95 | locus YAL026C, strain drs2, active compounds read low 1.01 | locus YAL030W, strain snc1, active compounds read low 0.984 | locus YBL061C, strain skt5, active compounds read low 0.996 | locus YBR009C, strain hhf1, active compounds read low 1.07 | locus YBR021W, strain FUR4, active compounds read low 0.929 | locus YBR023C, strain chs3, active compounds read low 1 | locus YBR171W, strain sec66, active compounds read low 0.973 | locus YBR229C, strain ROT2, active compounds read low 0.983 | locus YBR231C, strain swc5, active compounds read low 0.987 | locus YBR279W, strain paf1, active compounds read low 0.997 | locus YCL011C, strain gbp2, active compounds read low 0.966 | locus YCL016C, strain dcc1, active compounds read low 0.998 | locus YCL029C, strain bik1, active compounds read low 0.973 | locus YCL061C, strain MRC1, active compounds read low 0.998 | locus YCL069W, strain vba3, active compounds read low 0.992 | locus YCR088W, strain abp1, active compounds read low 0.994 | locus YDL005C, strain med2, active compounds read low 0.997 | locus YDL035C, strain GPR1, active compounds read low 1.01 | locus YDL040C, strain nat1, active compounds read low 1 | locus YDL074C, strain BRE1, active compounds read low 0.896 | locus YDL101C, strain DUN1, active compounds read low 0.957 | locus YDL134C, strain PPH21, active compounds read low 0.992 | locus YDL185W, strain tfp1, active compounds read low 0.998 | locus YDL192W, strain arf1, active compounds read low 0.988 | locus YDR001C, strain nth1, active compounds read low 0.981 | locus YDR069C, strain doa4, active compounds read low 0.987 | locus YDR101C, strain arx1, active compounds read low 0.996 | locus YDR137W, strain rgp1, active compounds read low 1.02 | locus YDR150W, strain NUM1, active compounds read low 1 | locus YDR159W, strain sac3, active compounds read low 1 | locus YDR162C, strain NBP2, active compounds read low 0.987 | locus YDR195W, strain ref2 0.99 | locus YDR297W, strain sur2, active compounds read low 0.981 | locus YDR318W, strain mcm21, active compounds read low 0.97 | locus YDR334W, strain swr1, active compounds read low 0.944 | locus YDR335W, strain msn5, active compounds read low 0.992 | locus YDR388W, active compounds read low 0.981 | locus YDR392W, strain spt3, active compounds read low 0.871 | locus YDR502C, strain sam2, active compounds read low 0.968 | locus YEL003W, strain gim4, active compounds read low 0.99 | locus YEL037C, strain rad23, active compounds read low 0.987 | locus YEL061C, strain CIN8 (second series), active compounds read low 0.994 | locus YEL061C, strain CIN8, active compounds read low 0.996 | locus YER015W, strain faa2, active compounds read low 0.971 | locus YER016W, strain bim1, active compounds read low 0.988 | locus YER110C, active compounds read low 0.977 | locus YER111C, strain swi4, active compounds read low 1.01 | locus YER155C, strain BEM2 (second series), active compounds read low 0.964 | locus YER155C, strain BEM2, active compounds read low 0.979 | locus YER167W, strain BCK2, active compounds read low 0.981 | locus YFR010W, strain ubp6, active compounds read low 0.997 | locus YGL078C, strain dbp3, active compounds read low 0.982 | locus YGL086W, strain mad1, active compounds read low 0.985 | locus YGL167C, strain pmr1, active compounds read low 1 | locus YGL173C, strain kem1, active compounds read low 0.993 | locus YGL227W, strain vid30, active compounds read low 0.996 | locus YGL240W, strain doc1, active compounds read low 0.938 | locus YGL248W, strain PDE1, active compounds read low 0.945 | locus YGL253W, strain hxk2, active compounds read low 0.98 | locus YGR078C, strain PAC10, active compounds read low 0.947 | locus YGR135W, strain pre9, active compounds read low 0.912 | locus YHR013C, strain ard1, active compounds read low 0.971 | locus YHR027C, strain rpn1, active compounds read low 0.967 | locus YHR030C, strain SLT2, active compounds read low 0.994 and 1.01 | locus YHR079C, strain IRE1 (second series), active compounds read low 0.977 | locus YHR079C, strain IRE1, active compounds read low 1.01 | locus YHR094C, strain hxt1, active compounds read low 0.98 | locus YHR129C, strain ARP1, active compounds read low 0.983 | locus YHR142W, strain chs7, active compounds read low 1 | locus YHR200W, strain rpn10, active compounds read low 0.981 | locus YIL066C, strain RNR3, active compounds read low 0.984 | locus YIL073C, strain SPO22, active compounds read low 0.98 | locus YIL125W, strain kgd1, active compounds read low 0.987 | locus YIR030C, strain dcg1, active compounds read low 0.975 | locus YJL092W, strain hpr5, active compounds read low 0.985 | locus YJL095W, strain BCK1 (second series), active compounds read low 0.98 | locus YJL095W, strain BCK1, active compounds read low 0.926 and 1.03 | locus YJL115W, strain asf1, active compounds read low 0.983 | locus YJL129C, strain trk1, active compounds read low 0.973 | locus YJL134W, strain LCB3, active compounds read low 0.984 | locus YJL154C, strain vps35, active compounds read low 0.982 | locus YJL164C, strain tpk1, active compounds read low 1.02 | locus YJL166W, strain qcr8, active compounds read low 0.94 | locus YJL168C, strain set2, active compounds read low 0.98 | locus YJL187C, strain SWE1 (second series), active compounds read low 0.941 | locus YJL187C, strain SWE1, active compounds read low 0.986 | locus YJR043C, strain POL32, active compounds read low 0.991 | locus YJR066W, strain TOR1, active compounds read low 0.94
